# Results as given in PubChem BioAssay.
# Calls of active or inactive are those of the source.
# How the values were obtained:
# [1] = small molecules captured by biotinylated probe aFSTL3 – biochemical, small-molecule microarray, fluorescence 635/667, stem cell growth factor project, primary screen (AID 1064); conditions: higher = more signal;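 note: measures binding of the biotinylated anti-FSTL3 antibody to printed compounds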
# [2] = binders from COS7 lysate, DM2A8 probe, primary screen, torsin A project, cell lysate, small-molecule microarray, fluorescence 635/667 (AID 1065); conditions: higher = more signal, COS7 lysate expressing mutant human TOR1A
# [3] = small molecules captured by biotinylated probe aFGF2 – biochemical, small-molecule microarray, fluorescence 635/667, stem cell growth factor project, primary screen (AID 1067); conditions: higher = more signal;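 note: measures binding of biotinylated aFGF2 protein to printed compounds on slides; z-score merges feature fluorescence and signal-to-noise across triplicate slides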
# [4] = small molecules captured by biotinylated probe aFGF10 – biochemical, small-molecule microarray, fluorescence 635/667, stem cell growth factor project, primary screen (AID 1071); conditions: higher = more signal;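 note: score merges 667 nm spot intensity and signal to noise from triplicate slides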
# [5] = molecular target: Neurogenic locus notch homolog protein 2 (Homo sapiens) (UniProt Q04721); assay: small molecules binding Notch2 protein – biochemical, small-molecule microarray, 635 nm fluorescence, stem cell growth factors, primary screen (AID 1073); conditions: higher = more signal
# [6] = molecular target: Pro-neuregulin-1, membrane-bound isoform (Homo sapiens) (UniProt Q02297); assay: small molecules binding neuregulin-1 protein – biochemical, small-molecule microarray, fluorescence 635/667, psychiatric disease protein project, primary screen (AID 1075); conditions: NRG1 binding, 635 nm fluorescence, higher = more signal;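 note: score combines 667 nm spot fluorescence with signal to noise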
# [7] = test system: Neuregulin-1 EGF-like domain; assay: small molecules binding NRG1 EGF domain – biochemical, small-molecule microarray, 635 nm fluorescence, primary screen (AID 1081); conditions: higher = more signal;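 note: binding of the protein to compounds printed on small-molecule microarray slides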
# [8] = FRG1 expression reporter modulators in myotubes – cell-based, C2C12 myotubes, firefly/Renilla luciferase, luminescence, FRG1 inhibition for FSHD, primary screen (AID 1084); conditions: FRG1 promoter luciferase, higher = more signal, called active from +8 up or from −8 down
# [9] = small molecules captured by biotinylated probe aFST – biochemical, small-molecule microarray, fluorescence 635/667, stem cell growth factor project, primary screen (AID 1086); conditions: higher = more signal;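 note: score merges 667 nm fluorescence with signal-to-noise of each printed compound spot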
# [10] = binders of probe aHhip on microarray, primary screen, stem cell growth factor project, biochemical, small-molecule microarray, fluorescence 635/667 (AID 1087); conditions: higher = more signal;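 note: score merges spot fluorescence at 667nm with spot signal to noise ratio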
# Sequence of Pro-neuregulin-1, membrane-bound isoform (Homo sapiens) (Q02297 whole entry, looked up, the tested form may be a part, canonical isoform): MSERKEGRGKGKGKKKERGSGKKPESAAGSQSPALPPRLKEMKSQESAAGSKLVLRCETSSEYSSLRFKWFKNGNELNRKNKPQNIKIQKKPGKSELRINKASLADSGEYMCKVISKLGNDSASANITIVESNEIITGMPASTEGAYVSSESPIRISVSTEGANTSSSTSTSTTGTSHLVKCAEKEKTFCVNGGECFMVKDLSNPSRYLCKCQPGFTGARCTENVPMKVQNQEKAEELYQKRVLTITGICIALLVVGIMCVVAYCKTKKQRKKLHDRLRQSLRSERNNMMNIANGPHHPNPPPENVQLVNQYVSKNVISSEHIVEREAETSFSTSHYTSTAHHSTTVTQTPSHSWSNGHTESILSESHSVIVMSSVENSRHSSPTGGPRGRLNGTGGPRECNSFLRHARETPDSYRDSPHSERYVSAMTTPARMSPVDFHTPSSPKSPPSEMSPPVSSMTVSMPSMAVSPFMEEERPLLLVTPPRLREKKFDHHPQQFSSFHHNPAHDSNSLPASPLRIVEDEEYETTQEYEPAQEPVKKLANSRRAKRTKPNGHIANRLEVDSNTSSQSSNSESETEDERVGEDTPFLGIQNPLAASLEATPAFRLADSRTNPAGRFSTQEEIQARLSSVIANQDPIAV
# Sequence of Neurogenic locus notch homolog protein 2 (Homo sapiens) (Q04721 whole entry, looked up, canonical isoform): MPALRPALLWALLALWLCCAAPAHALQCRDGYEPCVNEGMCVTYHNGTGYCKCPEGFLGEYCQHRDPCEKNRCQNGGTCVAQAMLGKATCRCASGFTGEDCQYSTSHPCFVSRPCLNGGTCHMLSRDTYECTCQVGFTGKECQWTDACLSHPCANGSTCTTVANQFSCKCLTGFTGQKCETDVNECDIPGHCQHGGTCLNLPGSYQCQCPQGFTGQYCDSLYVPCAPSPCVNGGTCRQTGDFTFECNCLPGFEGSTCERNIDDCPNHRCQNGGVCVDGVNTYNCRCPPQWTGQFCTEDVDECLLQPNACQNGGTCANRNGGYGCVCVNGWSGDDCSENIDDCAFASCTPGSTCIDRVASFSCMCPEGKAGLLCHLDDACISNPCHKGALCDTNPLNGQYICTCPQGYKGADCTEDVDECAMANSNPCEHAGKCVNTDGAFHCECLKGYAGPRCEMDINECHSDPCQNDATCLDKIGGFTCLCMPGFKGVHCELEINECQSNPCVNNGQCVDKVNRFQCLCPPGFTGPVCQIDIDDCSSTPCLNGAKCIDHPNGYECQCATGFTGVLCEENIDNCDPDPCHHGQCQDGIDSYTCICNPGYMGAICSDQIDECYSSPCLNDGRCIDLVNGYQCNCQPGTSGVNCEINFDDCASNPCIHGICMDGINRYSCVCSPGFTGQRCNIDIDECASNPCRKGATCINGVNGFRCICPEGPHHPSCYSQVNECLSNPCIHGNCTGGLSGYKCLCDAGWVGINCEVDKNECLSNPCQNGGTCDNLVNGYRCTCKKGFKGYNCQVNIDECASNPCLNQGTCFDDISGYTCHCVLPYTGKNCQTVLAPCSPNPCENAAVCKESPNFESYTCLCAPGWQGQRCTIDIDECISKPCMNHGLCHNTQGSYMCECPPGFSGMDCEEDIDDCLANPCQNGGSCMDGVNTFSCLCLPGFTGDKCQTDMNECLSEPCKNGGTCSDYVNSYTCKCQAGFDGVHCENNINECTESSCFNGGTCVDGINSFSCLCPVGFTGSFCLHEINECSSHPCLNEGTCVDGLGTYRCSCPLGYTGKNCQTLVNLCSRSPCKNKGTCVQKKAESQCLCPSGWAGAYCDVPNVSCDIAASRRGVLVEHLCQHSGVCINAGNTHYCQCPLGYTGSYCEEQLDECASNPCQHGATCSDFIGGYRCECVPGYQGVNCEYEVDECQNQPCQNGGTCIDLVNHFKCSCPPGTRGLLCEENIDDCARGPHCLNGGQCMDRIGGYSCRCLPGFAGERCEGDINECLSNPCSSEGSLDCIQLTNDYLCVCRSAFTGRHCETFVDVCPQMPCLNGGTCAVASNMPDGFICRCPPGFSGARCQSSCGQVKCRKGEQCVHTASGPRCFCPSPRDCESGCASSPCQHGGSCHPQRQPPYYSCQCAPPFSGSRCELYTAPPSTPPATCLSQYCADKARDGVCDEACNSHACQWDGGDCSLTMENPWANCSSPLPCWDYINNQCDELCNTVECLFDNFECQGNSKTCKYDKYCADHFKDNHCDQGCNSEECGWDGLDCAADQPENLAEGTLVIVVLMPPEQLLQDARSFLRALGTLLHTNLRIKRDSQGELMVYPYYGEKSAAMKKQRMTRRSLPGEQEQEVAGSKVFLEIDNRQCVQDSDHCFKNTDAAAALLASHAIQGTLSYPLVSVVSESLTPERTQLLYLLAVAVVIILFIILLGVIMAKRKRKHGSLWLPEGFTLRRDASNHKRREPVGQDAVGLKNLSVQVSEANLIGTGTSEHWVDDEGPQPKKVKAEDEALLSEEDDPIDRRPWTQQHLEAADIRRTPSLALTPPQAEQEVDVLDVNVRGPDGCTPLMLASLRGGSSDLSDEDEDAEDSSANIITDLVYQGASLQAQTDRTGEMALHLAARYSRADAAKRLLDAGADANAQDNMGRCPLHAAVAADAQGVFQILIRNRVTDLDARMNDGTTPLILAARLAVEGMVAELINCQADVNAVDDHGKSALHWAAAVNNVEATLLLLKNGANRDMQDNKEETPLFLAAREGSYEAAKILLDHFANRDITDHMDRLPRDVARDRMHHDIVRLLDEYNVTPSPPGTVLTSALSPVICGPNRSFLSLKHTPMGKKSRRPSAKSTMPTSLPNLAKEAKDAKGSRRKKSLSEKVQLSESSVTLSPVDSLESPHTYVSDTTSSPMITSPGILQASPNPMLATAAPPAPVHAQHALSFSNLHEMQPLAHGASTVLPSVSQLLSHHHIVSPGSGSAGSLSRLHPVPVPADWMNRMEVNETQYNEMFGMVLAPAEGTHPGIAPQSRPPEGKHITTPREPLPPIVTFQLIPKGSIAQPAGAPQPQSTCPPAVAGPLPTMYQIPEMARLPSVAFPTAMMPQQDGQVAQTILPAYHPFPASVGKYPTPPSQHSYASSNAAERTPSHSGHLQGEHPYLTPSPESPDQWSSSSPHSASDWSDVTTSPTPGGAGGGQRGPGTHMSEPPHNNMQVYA
Compound,composite z-score [1],composite z-score [2],composite z-score [3],composite z-score [4],composite z-score [5],composite z-score [6],composite z-score [7],z-score [8],composite z-score [9],composite z-score [10]
[N-]=[N+]=NCc1ccccc1[C@@H]1OC(c2ccc(OCCCO)cc2)=N[C@]1(Cc1ccccc1)C(=O)NCCN1CCOCC1,0.32,0.0026,0.159,1.1,1.4,1.25,1.23,0.106 (inactive),1.09,-0.126
CN1C(=O)C2C=CC(C(O)c3ccc(I)cc3)N(Nc3ccccc3)C2C1=O (stereo not given),0.131,0.238,0.0253,0.846,1.26,1.56,1.24,0.266 (inactive),0.942,0.142
NC(=O)[C@H]1[C@@H]2C(=O)O[C@@H](c3ccccc3)[C@@H](c3ccccc3)N2[C@@H](c2ccc(O)cc2)[C@]12C(=O)Nc1ccccc12,0.339,-1.11,-0.128,-0.171,-1.37,1.81,0.653,-0.977 (inactive),-0.442,-0.137
CC(C)(C)OC(=O)CC[C@]1(C(=O)N2CCCCC2)COC(c2ccc(OCCCO)cc2)=N1,0.161,1.05,0.0159,1.2,1.6,1.35,1.15,-2.51 (inactive),0.372,0.0373
COCCOC(=O)N1C(=O)[C@@]2(c3cc(C#CC4=CCCCC4)ccc31)[C@H](c1ccc(O)cc1)N1[C@H](c3ccccc3)[C@H](c3ccccc3)OC(=O)[C@H]1[C@@H]2C(=O)NC[C@H](O)c1ccccc1,-0.217,0.167,0.0059,0.824,1.18,1.3,1.2,0.675 (inactive),0.443,-0.174
Cc1cccc([C@H]2C[C@H]3C(Br)=C[C@@H]2C(=O)[C@]32CO2)c1,0.165,0.0316,-0.182,-0.228,-0.0632,-0.424,-0.779,1.02 (inactive),-0.264,-0.0169
O=C1c2ccccc2[C@](Cc2ccccc2I)(C(=O)NC2CC2)[C@H](c2ccc(CO)cc2)N1Cc1ccccc1C(F)(F)F,-0.0446,0.338,-0.0878,0.433,-0.229,1.74,1.26,-2.07 (inactive),0.11,-0.0726
COC(=O)[C@@]1(Cc2ccccc2)[C@H]2c3cc(C(=O)N4CCCC4)n(CCSCCO)c3C[C@H]2CN1C(=O)c1ccccc1,0.729,0.773,0.457,0.525,1.83,1.66,1.37,-0.906 (inactive),0.894,0.189
CCOC(=O)C1=CCN(S(=O)(=O)c2ccc(C)cc2)C1c1ccccc1 (stereo not given),-0.0137,0.229,-0.0232,0.535,1.5,1.44,1.2,-0.158 (inactive),0.439,0.113
CCOC(=O)C1=CCC(c2ccco2)N(S(=O)(=O)c2ccc(C)cc2)C1 (stereo not given),0.632,-0.0497,0.0061,0.864,1.62,1.46,0.791,-2.47 (inactive),0.803,0.127
O=C(CS)NCCCCCCNC(=O)[C@@H]1C[C@@H]2C(=O)NCC(=O)N2[C@@H]1c1ccc(O)cc1,0.169,-0.0906,-0.157,-0.505,-0.918,-0.75,0.729,-1.15 (inactive),-0.183,-0.0324
C=C(CCCC)/C(=C/C[C@H](OC(C)=O)c1ccc(OCCO)cc1)c1cc(C(=O)OC)ccc1OC,-0.321,-0.137,0.0057,0.674,-0.0254,1.04,1,8.65 (active),-0.28,-0.179
Cc1ccc(F)cc1S(=O)(=O)N[C@@H]1CCN(Cc2cccc3[nH]ccc23)C1,1.05,0.871,-0.0894,0.513,0.37,1.38,0.379,-0.762 (inactive),-0.0112,-0.0994
COCC(=C=CC[C@@H](O)c1ccc(OCCO)cc1)CCO,-0.394,1.19,-0.0861,0.115,-0.0206,1.45,0.745,1.67 (inactive),0.17,-0.249
COc1ccc([Si](C)(C)[C@H]2[C@H](CCO)O[C@@]3(C(=O)N(Cc4ccccc4)c4ccc(N5CCOC5=O)cc43)[C@@H]2C)cc1,-0.226,0.0044,-0.126,0.522,0.591,0.872,0.828,-2.79 (inactive),0.135,-0.226
CCOC(=O)C1=CC[C@@H](c2ccccc2)N(S(=O)(=O)c2ccc(C)cc2)[C@H]1c1cccc(OC)c1,0.154,-0.133,0.0182,0.31,1.34,1.28,0.746,-2.57 (inactive),0.648,-0.0203
CN(C)C(=O)[C@@]1(Cc2ccccc2N=[N+]=[N-])N=C(c2ccc(OCCCO)cc2)O[C@H]1c1ccccc1,0.657,0.687,0.0282,0.359,1.63,1.2,1.32,-1.75 (inactive),1.23,0.294
